Measurements taken from PubChem BioAssay (NCI).
The panel holds about 83,000 compounds, 20% with a hit somewhere; the sample as a whole holds those more often.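 For each line, cells grew in 96-well plates with the test compound present at a single concentration for 48 hours.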 Activity calls are given as the source filed them.

tested on: M14 melanoma; experiment: NCI-60 one-dose screen, 48 h (100 = growth as untreated, 0 = no growth, -100 = all killed); conditions: 10 µM unless noted
Procedure: Growth inhibition of the M14 human tumor cell line is measured as a screen for anti-cancer activity. Cells are grown in 96 well plates and exposed to the test compound for 48 hours. Compounds are tested at a single concentration, which is 10^-5 M for most compounds. The reported endpoint is percent growth (GI% or GIPRCNT), where numbers from 0 - 100% represent growth inhibition, and numbers from -100% - 0 represent cell death. For example, a value of 40 represents 60% growth inhibition. A value of 0 means no net growth occurred over the course of the experiment. A value of -40 indicates 40% of cells at the beginning of the experiment died by the end of the experiment. A value of -100 means all cells are dead at the end of the experiment.
NCI-60 Human Tumor Cell Lines Screen was performed using the standard one-dose NCI protocol, which is described in more detail at https://dtp.cancer.gov/discovery_development/nci-60/default.htm.
Compounds with GIPRCNT values below 10 were considered active. Activity score was based on GIPRCNT using the following formula: […]
Score is 0 for GIPRCNT values of 100 or above, 50 for GIPRCNT values of 0, and 100 for GIPRCNT values of -100.

Row | SMILES | growth
1 | NC(=O)c1cccc(-c2ccc(S(=O)(=O)Nc3ccc4c(c3)N(C(=O)C3CC3)CCC4)cc2)c1 | 95.5% (inactive)
2 | COc1ccc2c(c1)c(-c1noc(-c3cn(C)c4ncc(F)cc34)n1)cn2C | 91.9% (inactive)
3 | O=C1CC(c2ccccc2)Cc2nc3ccc(Br)cc3cc21 (stereo not given) | 10.2% (inactive)
4 | O=C1/C(=C\c2cn(CC(O)CN3CCCCC3)c3ccccc23)c2ccccc2N1c1c(Cl)cccc1Cl (stereo not given) | -81.1% (active)
5 | Cn1ncc2c(Nc3ccc(O)cc3)nc(Cl)nc21 | 111% (inactive)
6 | CCc1ccc(NC(=O)N[C@@H](Cc2cc(F)cc(F)c2)C(=O)N[C@@H]2C(=O)N3C[C@H](O)C[C@H]3C(=O)N3CCOC[C@H]3C(=O)N[C@@H](C)C(=O)N3C[C@H](C)C[C@H]3C(=O)O[C@H]2C)cc1 | 84.8% (inactive)
7 | O=c1[nH]c2cc(Cl)c(Cl)cc2n2cc3ncccc3c12 | 101% (inactive)
8 | CC(C)(C)c1cc(C(=O)N2CCC(C(=O)NCCN)CC2)cc(C(C)(C)C)c1 | 113% (inactive)
9 | CC(C)c1ccc(C(=O)Nc2nc3ccc(O)cc3s2)cc1 | 3.05% (active)
10 | O=[N+]([O-])c1cccc(/C=C/c2ccc3ccccc3n2)c1 | 82.3% (inactive)
11 | Nc1ccc(NC(=O)c2ccccc2)c2c1C(=O)c1ccccc1C2=O | 100% (inactive)
12 | C=C(C)[C@@H]1CC[C@]2(C)[C@H](CC[C@@H]3[C@@H]([C@@](C)(O)CCC=C(C)C)CC[C@]32C)[C@@]1(C)CCC(=O)N1CCN(C)CC1 | -70.5% [100 µM] (active)
13 | COc1ccc(C2=C(c3cn(C)c4ccccc34)C(=O)OC2)cc1OC | 50% (inactive)
14 | Cn1cc(-c2nnc(-c3cn(C)c4ncccc34)o2)c2ccccc21 | 35.5% (inactive)
15 | COc1ccc2nc3cc(Cl)ccc3c(Nc3ccc(O)c(CN4CCCC4)c3)c2c1 | -83.2% (active)
16 | CSc1cccc([N+](=O)[O-])c1 | 102% (inactive)
17 | Clc1ccccc1/C=N\Nc1ccccn1 | 124% (inactive)
18 | c1nc(N2CCOCC2)c2[nH]ccc2n1 | 103% (inactive)
19 | CCOC(=O)COc1c(C)cc(SSc2cc(C)c(OCC(=O)OCC)c(C)c2)cc1C | 103% (inactive)
20 | COc1cc2c(=O)[nH]c3cc([N+](=O)[O-])ccc3c2cc1[N+](=O)[O-] | 76.4% (inactive)

Row | SMILES | growth
21 | CCOc1ccc2sc(NS(=O)(=O)c3ccc(N)cc3)nc2c1 | 109% (inactive)
22 | O=C(N/N=C/c1ccc([N+](=O)[O-])cc1)c1ccc(Br)o1 | 107% (inactive)
23 | O=C(N[C@@H]1CCCc2ccccc21)[C@H](CCC(=O)N1CCN(C2CCCCC2)CC1)N1C(=O)[C@@H](N2C(=O)OC[C@@H]2c2ccccc2)[C@H]1/C=C/c1ccccc1 | 14.2% (inactive)
24 | COc1ccc(-c2c(C)nn3c(NCCN4CCOCC4)cc(C)nc23)cc1OC | 96.3% (inactive)
25 | COc1ccc(C(=O)c2nccc3cc(OC)c(OC)cc23)cc1OC | 89.3% (inactive)
26 | COc1ccc(C(C(=O)O)c2ccc(OC)cc2)cc1 | 114% (inactive)
27 | CC(C)(C)c1cc(C(=O)Nc2cc3ccccc3cc2C(=O)NCCN)cc(C(C)(C)C)c1 | -81.2% (active)
28 | CCOC(=O)C(c1ccccc1)N1C(=O)c2ccccc2C1=O (stereo not given) | 96.7% (inactive)
29 | CCN(CC)CC(C)Nc1ccc(C)c2sc3ccccc3c(=O)c12 (stereo not given) | 3.81% (active)
30 | Nc1cc(N)c(N=Nc2ccc(S(=O)(=O)O)cc2)cc1N=Nc1ccc(-c2ccc(N=Nc3ccc(O)c(C(=O)O)c3)cc2)cc1 | 99.8% (inactive)
31 | Cn1cc(-c2nnc(-c3ccccc3)s2)c2cc(Br)cnc21 | 101% (inactive)
32 | Ic1ccc2[nH]cc(SSc3c[nH]c4ccc(I)cc34)c2c1 | 27.6% (inactive)
33 | COc1cc(/C=C/C(=O)/C=C/c2ccc(-n3ccnc3C)cc2)ccc1O | 111% (inactive)
34 | C=C(C)[C@@H]1CC[C@]2(C(=O)OC)CC[C@]3(C)[C@H](CC[C@@H]4[C@@](C)(CCc5nn[nH]n5)[C@H](C(=C)C)CC[C@]43C)[C@@H]12 | -9.37% [100 µM] (active)
35 | O=C1COCCN1c1ccc(NCc2cn(Cc3ccccc3)c3ccccc23)cc1 | 90.2% (inactive)
36 | COc1cc2c(cc1OC(C)=O)C(=O)CCCC2 | 87.9% (inactive)
37 | Cc1nc(-c2ccccc2)sc1CC#N | 125% (inactive)
38 | CCOC(=O)c1nn(C2CCCCO2)c2ccc(NC(=O)Cn3nnc4ccccc43)cc12 (stereo not given) | 102% (inactive)
39 | Cc1ncc(C(=O)Nc2ccc(CN3CCN(C)CC3)c(C(F)(F)F)c2)cc1C#Cc1c(N)ncc2ccc(C#N)cc12 | -12% (active)
40 | COc1ccc2c(c1)c(-c1noc(C(=O)c3cn(C)c4ncc(Br)cc34)n1)cn2C | 91.3% (inactive)
